Each structure is given as a SMILES string. Compounds without any hit were thinned out: in the full panel of roughly 83,000, 20% have a hit.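 Interpretation: 100, growth as untreated; towards 0, rising growth inhibition; 0, no net growth; 0 to -100, cell death. Compounds scoring below 10 were considered active.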 Values without a mark were called inactive. Active and inactive are the calls of the source.

Some test systems named below: SK-MEL-2 melanoma; EKVX NSCLC; SN12C renal; UO-31 renal; TK-10 renal; ACHN renal; CAKI-1 renal; A498 renal; CCRF-CEM leukemia; MOLT-4 leukemia; SR leukemia; RPMI-8226 leukemia; OVCAR-8 ovarian; OVCAR-5 ovarian; OVCAR-4 ovarian; SK-OV-3 ovarian; IGROV1 ovarian; OVCAR-3 ovarian; HS 578T breast; NCI/ADR-RES ovarian.
What all share (assay): NCI-60 one-dose screen, 48 h (100 = growth as untreated, 0 = no growth, -100 = all killed)
What all share (settings): 10 µM unless noted

Consider `COc1ccc(NC(=O)Cn2c(/C=C/c3cccc(Br)c3)nc3ccccc3c2=O)cc1`, for which the growth in the test with SK-MEL-2 melanoma is 80.3%; with EKVX NSCLC, 81.8%; with SN12C renal it was 5.79% (active); with UO-31 renal, -60.6% (active); in the test with TK-10 renal, -39.4% (active); with ACHN renal, -51.1% (active). Also, the growth in the test on CAKI-1 renal was 55.7%; in the test with A498 renal, -51.1% (active); in the test with CCRF-CEM leukemia it was 86.8%; in the test on MOLT-4 leukemia, 86.5%; in the test with SR leukemia it was 78.3%; in the test on RPMI-8226 leukemia, 42.5%. In addition, the growth with OVCAR-8 ovarian is 14.4%; in the test on OVCAR-5 ovarian it was 47.6%; with OVCAR-4 ovarian, -45.7% (active); in the test on SK-OV-3 ovarian, 36.4%; in the test with IGROV1 ovarian, 49.8%; in the test with OVCAR-3 ovarian, 36.3%. Further, the growth with HS 578T breast was -0.494% (active); in the test on NCI/ADR-RES ovarian it was 31.2%.

Regarding `NS(=O)(=O)c1cccc(Nc2nc(SCC(=O)c3ccc(F)cc3)nc3ccccc23)c1`, the growth in the test on SK-MEL-2 melanoma is -47% (active); with EKVX NSCLC, 28%; in the test with SN12C renal it was 15.8%; with UO-31 renal it was 17.9%; with TK-10 renal, 44.6%; in the test with ACHN renal, 25.9%. The growth is 21.9% in the test on CAKI-1 renal; 71.1% in the test on A498 renal; 1.38% (active) in the test with CCRF-CEM leukemia; 2.93% (active) in the test with MOLT-4 leukemia; 8.61% (active) with SR leukemia; -2.61% (active) in the test with RPMI-8226 leukemia. The growth in the test on OVCAR-8 ovarian is 16.4%; in the test with OVCAR-5 ovarian it was 45.1%; in the test with OVCAR-4 ovarian, 15.6%; in the test on SK-OV-3 ovarian it was 38.3%; in the test on IGROV1 ovarian, 13.9%; in the test with OVCAR-3 ovarian, 0.387% (active). The growth in the test on HS 578T breast was 7.8% (active); in the test with NCI/ADR-RES ovarian it was 26.7%.

For `Cc1ccc(C(=O)Nc2ccc(-n3ccnc3)c(C(F)(F)F)c2)cc1C#Cc1cnc2cccnn12`, the growth in the test on SK-MEL-2 melanoma is -23.6% (active); with EKVX NSCLC, 27.5%; in the test with SN12C renal, 14.4%; in the test on UO-31 renal it was 5.87% (active); with TK-10 renal, 23%; in the test with ACHN renal it was 12.3%. Besides, the growth in the test with CAKI-1 renal was -4.4% (active); in the test with A498 renal, -6.46% (active); in the test with CCRF-CEM leukemia, 22.9%; in the test on MOLT-4 leukemia, -32.5% (active); in the test on SR leukemia, 13.8%; with RPMI-8226 leukemia, -4.27% (active). For the same compound, the growth with OVCAR-8 ovarian is 18.6%; in the test on OVCAR-5 ovarian, 39.8%; in the test with OVCAR-4 ovarian, 13.6%; in the test on SK-OV-3 ovarian it was 48%; with IGROV1 ovarian, 20%; in the test with OVCAR-3 ovarian it was 45.4%. Besides, the growth is -7.38% (active) with HS 578T breast and 24.7% with NCI/ADR-RES ovarian.

Take `COc1ccc(NC(=O)NN2C(=O)c3ccccc3N(C)C2c2ccc(OC)cc2)cc1` (stereo not given): the growth was 95.3% in the test on SK-MEL-2 melanoma; 100% in the test on EKVX NSCLC; 103% with SN12C renal; 75.3% with UO-31 renal; 97.2% with TK-10 renal; 106% in the test on ACHN renal. The growth in the test with CAKI-1 renal is 92.7%; in the test with A498 renal, 108%; in the test on CCRF-CEM leukemia, 98.7%; in the test with MOLT-4 leukemia it was 96.4%; with SR leukemia, 88.4%; in the test on RPMI-8226 leukemia it was 99.1%. Moreover, the growth was 103% in the test with OVCAR-8 ovarian; 107% with OVCAR-5 ovarian; 96.7% with OVCAR-4 ovarian; 101% in the test on SK-OV-3 ovarian; 108% with IGROV1 ovarian; 89.8% with OVCAR-3 ovarian. Further, the figures for the growth in the test with HS 578T breast and in the test with NCI/ADR-RES ovarian were 101% and 92.2%, respectively.

With `O=C(N/N=C/c1ccc(Br)o1)c1[nH]c2ccc(Br)cc2c1-c1ccccc1`, the growth in the test on SK-MEL-2 melanoma was 3.4% (active); with EKVX NSCLC, 12.6%; in the test with SN12C renal, -59.1% (active); in the test on UO-31 renal, -34% (active); in the test on TK-10 renal, 9.96% (active); with ACHN renal, -21.3% (active). Besides, the growth with CAKI-1 renal is 2.87% (active); with A498 renal it was -7.37% (active); in the test with CCRF-CEM leukemia, 4.07% (active); with MOLT-4 leukemia, -0.952% (active); in the test with SR leukemia it was 5.02% (active); in the test on RPMI-8226 leukemia, 10.6%. For the same compound, the growth is -35.9% (active) in the test on OVCAR-8 ovarian; -21.8% (active) with OVCAR-5 ovarian; -17.2% (active) in the test with OVCAR-4 ovarian; 22% in the test with SK-OV-3 ovarian; 5.42% (active) in the test with IGROV1 ovarian; -28.6% (active) in the test on OVCAR-3 ovarian. The values for the growth with HS 578T breast and with NCI/ADR-RES ovarian were -4.62% (active) and -41.6% (active), respectively.

Regarding `Cc1ccc(C2CC(c3ccc(NC(=O)Nc4ccccc4)cc3)=NN2c2ccc(S(N)(=O)=O)cc2)cc1` (stereo not given), the growth was -81.7% (active) with SK-MEL-2 melanoma; -95.1% (active) in the test on EKVX NSCLC; -91.6% (active) in the test with SN12C renal; -100% (active) with UO-31 renal; -81.4% (active) in the test with TK-10 renal; -100% (active) in the test on ACHN renal. Besides, the growth is -98.2% (active) in the test on CAKI-1 renal; -93% (active) in the test on A498 renal; -17.7% (active) in the test with CCRF-CEM leukemia; -27.8% (active) in the test on MOLT-4 leukemia; -12.7% (active) in the test with SR leukemia; -11.5% (active) with RPMI-8226 leukemia. Besides, the growth is -46.2% (active) in the test on OVCAR-8 ovarian; -95.4% (active) in the test with OVCAR-5 ovarian; -87.6% (active) with OVCAR-4 ovarian; -77.6% (active) with SK-OV-3 ovarian; -93.5% (active) in the test on IGROV1 ovarian; -75.8% (active) with OVCAR-3 ovarian. The growth in the test on HS 578T breast is -28.7% (active); in the test with NCI/ADR-RES ovarian, -66.9% (active).

With `CCCSc1nnc(-c2c(C)nc3sccn23)o1`, the growth is 104% with SK-MEL-2 melanoma; 66.8% in the test with EKVX NSCLC; 87.1% in the test with SN12C renal; 69.9% in the test with UO-31 renal; 113% with TK-10 renal; 84.9% in the test with ACHN renal. In addition, the growth is 79.4% in the test on CAKI-1 renal; 92.3% in the test with A498 renal; 86.3% in the test with CCRF-CEM leukemia; 94.4% in the test on MOLT-4 leukemia; 120% in the test with SR leukemia; 70.3% with RPMI-8226 leukemia. Besides, the growth with OVCAR-8 ovarian was 98.3%; in the test on OVCAR-5 ovarian, 85.9%; in the test with OVCAR-4 ovarian, 71.9%; with SK-OV-3 ovarian it was 108%; in the test with IGROV1 ovarian it was 83.8%; in the test with OVCAR-3 ovarian it was 98.5%. Further, the growth in the test on HS 578T breast was 79.6%; in the test on NCI/ADR-RES ovarian it was 83.5%.
